Records with an inconclusive call do not appear. The source made the active and inactive calls. Unless noted, calls follow the shape of the dose curve; as a rule, active = well fitted curve in the direction sought with a large enough effect; inconclusive = small, poorly fitted or top-dose-only effect, or another doubt; inactive = no such curve, though single readings can be large; an effect the other way counts as inactive or inconclusive.
Assays:
[1] = Cell Viability - BJ (AID 421; calls by dose curve;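 also: potency is read from the fitted curve at half-maximal effect; cells exposed to compound for 40 hours at 37 °C before readout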); settings: BJ fibroblast viability, qHTS
In short: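 Quantitative HTS: ATP depletion in BJ cells after 40 hr compound exposure in complete culture medium, detected with CellTiter-Glo; AC50 from standard Hill fits.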

[2] = Cell Viability - Jurkat (AID 426;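 active = dose-dependent loss of cell ATP signal giving a full or clear fitted curve, ranked by lower potency value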; also: potency is read from the fitted curve at half-maximal effect); settings: qHTS
In short: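 qHTS, 1536-well; Jurkat E6-1, 5000 cells/well, complete medium; cpd 40 hr, 37 °C; CellTiter-Glo 20 min RT; luminescence. AC50 by Hill fit.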

[3] = Cell Viability - Hek293 (AID 427;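 active = compounds whose dose-response curve shows a full or clear partial loss of cell viability, called from curve shape rather than a numeric limit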;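 also: potency is read from the fitted curve at half-maximal effect; cells exposed to compound for 40 hours at 37 °C before reading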); settings: qHTS
In short: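 AC50 values derive from Hill-modelled concentration-response of ATP-based luminescence, normalized between DMSO-only and 100 uM tamoxifen controls. Cells were exposed in complete culture medium for 40 hr at 37 °C before detection.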

[4] = Cell Viability - HepG2 (AID 433; calls by dose curve;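 also: potency is read from the fitted curve at half-maximal effect; potency for ATP loss meaning cytotoxicity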); settings: qHTS
In short: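 HepG2 hepatocellular carcinoma cells (1500/well) were treated with compounds for 40 h at 37 °C in complete medium; intracellular ATP was read by CellTiter-Glo luminescence. Data were normalized to DMSO and 100 uM tamoxifen, and AC50 came from Hill fits.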

[5] = Cell Viability - MRC5 (AID 434; calls by dose curve;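 also: potency is read from the fitted curve at half-maximal effect; potency reflects cytotoxicity seen as loss of intracellular ATP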); settings: MRC5 lung fibroblast viability, qHTS
In short: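 MRC5 normal human lung fibroblasts, 1500 cells/well, exposed to compound for 40 hr at 37 C. Cellular ATP was read by CellTiter-Glo luminescence; data normalized to DMSO and 100 uM tamoxifen, with AC50 from Hill fits.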

[6] = Cell Viability - SK-N-SH (AID 435; calls by dose curve;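 also: potency is read from the fitted curve at half-maximal effect; compound exposure lasted 40 h at 37 °C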); settings: SK-N-SH neuroblastoma cell viability qHTS
In short: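 SK-N-SH human neuroblastoma cells (1500/well) were exposed to compounds in complete medium for 40 h at 37 °C, and intracellular ATP was then measured by CellTiter-Glo luminescence. AC50 was taken from Hill fits, normalized to DMSO and 100 uM tamoxifen.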

[7] = target: Mitogen-activated protein kinase 10 (Mus musculus) (UniProt Q61831); test: JNK3 AlphaScreen Assay (AID 530; active = well fitted curve in either direction with a large enough effect, not every such curve was filed as active;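 also: kinase came from lysate of stimulated human HepG2 cells; signal reports phosphorylation of biotinylated GST-cJun 1-79 at Ser73 with 10 µM ATP; % is scaled to controls: 0 for no effect and ±100 for the full control effect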); settings: JNK3 lysate, c-Jun phosphorylation; series mostly up to 57.1 µM
In short: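 Pre-activated (IL-1β/TNFα) JNK3 in HepG2 lysates phosphorylates biotin-GST-cJun(1-79), 10 uM ATP; anti-phospho-cJun(Ser73) AlphaScreen read at room temperature, pH 7.6 Tris buffer. Compounds pre-incubated 15 min as titrations.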

[8] = Cell Viability - N2a (AID 540); settings: N2a mouse neuroblastoma cell viability; activity change, negative = cytotoxicity: at 92.2 µM (top of the series);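 also: plate controls were DMSO alone for no effect and tamoxifen control for full effect; nearly all actives have a fitted effect of over 45% in size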
In short: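 Luminescent ATP signal (CellTiter-Glo, 20 min at room temperature) served as the viability read-out after N2a cells were treated with compounds for 40 hours at 37 °C. Concentration-response data were fitted to the Hill equation for AC50.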

[9] = Cell Viability - NIH 3T3 (AID 541); settings: NIH 3T3 cell viability, qHTS; activity change, negative = cytotoxicity: at 92.2 µM (top of the series);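 also: plate controls were DMSO alone for no effect and tamoxifen positive control for full effect; nearly all actives have a fitted effect of over 25% in size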
In short: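 Luminescent ATP signal (CellTiter-Glo) served as the viability read-out after NIH 3T3 cells were exposed to compounds over a concentration range for 40 hr at 37 °C. Hill-equation modelling of concentration-response data gave AC50.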

[10] = Cell Viability - HUV-EC-C (AID 542); settings: HUV-EC-C endothelial cell viability, qHTS; series mostly up to 92.2 µM; also: % is scaled to controls: 0 for no effect and ±100 for the full control effect; nearly all actives have a fitted effect of over 35% in size
In short: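 qHTS cytotoxicity: HUV-EC-C, 1000 cells/well, 5 hr settle, compound 40 hr 37 °C, CellTiter-Glo, luminescence. AC50 via Hill equation.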

[11] = Cell Viability - H-4-II-E (AID 543); settings: H-4-II-E rat hepatoma viability; series mostly up to 92.2 µM; also: % is scaled to controls: 0 for no effect and ±100 for the full control effect; nearly all actives have a fitted effect of over 35% in size
In short: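 Luminescent ATP signal (CellTiter-Glo) served as the viability read-out, with cytotoxicity seen as a concentration-dependent ATP drop. Cells were treated for 40 hours in complete medium. AC50 values derive from Hill-equation modelling.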

[12] = Cell Viability - Renal Proximal Tubule (AID 545); settings: renal proximal tubule cells viability, primary cells of rat origin; series mostly up to 91.7 µM; also: nearly all actives have a fitted effect of over 40% in size
In short: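 Primary rat renal proximal tubule cells (1000/well) were treated with compounds for 40 hr at 37 °C in complete medium. Intracellular ATP was measured by CellTiter-Glo luminescence, and AC50 values came from Hill-equation fits of concentration-response data.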

[13] = Cellular Toxicity (caspase-3) HepG2 (AID 654); settings: HepG2 caspase-3 activation, luminescence; series mostly up to 92.2 µM;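 also: cells exposed to compound for 16 hours before reading; 0% = DMSO alone and 100% = caspase signal from 100 µM tamoxifen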
In short: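 Cells plated 5 hr at 37 °C, compound added, incubated 16 hr at 37 °C. Caspase-Glo 3/7 reagent followed, 20 min at room temperature, then luminescence read. Activation scored as signal increase; AC50 from Hill fit.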

[14] = Cellular Toxicity (caspase-3) Jurkat (AID 655); settings: Jurkat caspase-3 activation, luminescence; caspase-3 activation: at 92.2 µM (top of the series), DMSO = 0%, tamoxifen = 100%;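 also: cells exposed to compound for 16 h at 37 °C before reading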
In short: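 Jurkat cells (5000/well) in complete medium were treated with compounds for 16 hr at 37 °C, then Caspase-Glo 3/7 luminescence was read after 20 min at room temperature. Data normalized to DMSO (basal) and 100 uM tamoxifen (100%); AC50 from Hill fit.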

[15] = Cellular Toxicity (caspase-3) HUV-EC-C (AID 656); settings: HUV-EC-C cells, caspase-3 activation (apoptosis), vehicle = 0, 100 µM tamoxifen = 100%; series mostly up to 92.2 µM
In short: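 HUV-EC-C endothelial cells, 1000/well, were pre-incubated 5 hr at 37°C, then exposed to compounds for 16 hr at 37°C. Caspase-Glo 3/7 luminescence was read after 20 min at room temperature. AC50 came from Hill fits, normalized to DMSO and 100 uM tamoxifen.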

[16] = Cellular Toxicity (caspase-3) SHSY5Y (AID 657); settings: SH-SY5Y caspase-3 activation, DMSO zero, 10 µM staurosporine = 100%; series mostly up to 91.7 µM
In short: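 SH-SY5Y human neuroblastoma cells (1500/well) were treated with compounds for 16 h at 37 °C, then Caspase-Glo 3/7 luminescence was read after 1 h at room temperature. Data normalized to DMSO and 10 uM staurosporine; AC50 from Hill fits.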

[17] = Cellular Toxicity (caspase-3) BJ (AID 658); settings: BJ fibroblasts, luminescence, normalized: DMSO 0%, staurosporine 100%; series mostly up to 91.7 µM
In short: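 BJ human foreskin fibroblasts, 1000 cells/well, treated 16 hours at 37 °C in complete medium; caspase 3/7 activity by Caspase-Glo luminescence after 1 hr at room temperature. Normalized to DMSO and 10 uM staurosporine; AC50 from Hill fits.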

[18] = Cellular Toxicity (caspase-3) MRC-5 (AID 659); settings: MRC-5 cells, luminescence, normalized: DMSO 0%, 10 µM staurosporine 100%; series mostly up to 91.7 µM
In short: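 MRC-5 human normal lung fibroblasts, 1500 cells/well, treated 16 h at 37 °C in complete medium. Caspase 3/7 measured by Caspase-Glo luminescence after 1 h at room temperature. Normalized to DMSO and 10 uM staurosporine; AC50 from Hill fit.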

[19] = Cell Viability - SH-SY5Y (AID 544); settings: SH-SY5Y neuroblastoma cell viability; viability change, negative = cytotoxic: at 92.2 µM (top of the series); also: nearly all actives have a fitted effect of over 55% in size
In short: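 Luminescent ATP read-out (CellTiter-Glo) measures loss of viable SH-SY5Y neuroblastoma cells after 40 hr compound exposure at 37 °C. AC50 values derive from standard Hill modelling of qHTS concentration-response data.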

[20] = Cell Viability - Mesenchymal (AID 546); settings: mesenchymal cells viability, qHTS; series mostly up to 91.7 µM;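 also: cells exposed to compound for 40 hours before reading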
In short: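 Human kidney mesenchymal cells from normal renal glomeruli, 1000 cells/well, rested 5 hr at 37 °C, then treated 40 hr at 37 °C in complete medium. Cellular ATP read by CellTiter-Glo luminescence; AC50 from Hill-equation fits.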

CCCOCC(C)O (stereo not drawn)
inactive: Potency [1] > 92 µM | Potency [2] > 92 µM | Potency [3] > 92 µM | Potency [4] > 92 µM | Potency [5] > 92 µM | Potency [6] > 92 µM | outcome [7] | activity change, negative = cytotoxicity [8] -5.54% | Potency [9] | Potency [10] | Potency [11] | Potency [12] | Potency [13] | caspase-3 activation [14] 3.45% | outcome [15] | outcome [16] | outcome [17] | outcome [18]

CC1(N)CCC(C(C)(C)N)CC1 (stereo not drawn)
inactive: Potency [1] > 92 µM | Potency [2] > 92 µM | Potency [3] > 92 µM | Potency [4] > 92 µM | Potency [5] > 92 µM | Potency [6] > 92 µM | outcome [7] | activity change, negative = cytotoxicity [8] -2.82% | Potency [9] | Potency [10] | Potency [11] | Potency [12] | Potency [13] | caspase-3 activation [14] 1.23% | outcome [15] | outcome [16] | outcome [18]

Cc1cccc(C)c1[N+](=O)[O-]
inactive: Potency [1] > 92 µM | Potency [2] > 92 µM | Potency [3] > 92 µM | Potency [4] > 92 µM | Potency [5] > 92 µM | Potency [6] > 92 µM | outcome [7] | activity change, negative = cytotoxicity [8] -11.3% | Potency [9] | Potency [10] | Potency [11] | Potency [19] | Potency [20] | Potency [13] | caspase-3 activation [14] 0.339% | outcome [15] | outcome [16] | outcome [17] | outcome [18]

Nc1cccc(O)c1
inactive: Potency [1] > 92 µM | Potency [2] > 92 µM | Potency [3] > 92 µM | Potency [4] > 92 µM | Potency [5] > 92 µM | Potency [6] > 92 µM | outcome [7] | Potency [9] | Potency [10] | Potency [11] | Potency [19] | Potency [12] | Potency [20] | Potency [13] | caspase-3 activation [14] 0.69% | outcome [15] | outcome [16] | outcome [17] | outcome [18]

Clc1ccc(Cl)c(Cl)c1Cl
inactive: Potency [1] > 92 µM | Potency [2] > 92 µM | Potency [3] > 92 µM | Potency [4] > 92 µM | Potency [5] > 92 µM | outcome [7] | activity change, negative = cytotoxicity [8] -2.29% | Potency [9] | Potency [10] | Potency [11] | Potency [19] | Potency [12] | Potency [20] | Potency [13] | caspase-3 activation [14] -1.65% | outcome [15] | outcome [16] | outcome [17] | outcome [18]

NC(=O)/N=N/C(N)=O
inactive: Potency [1] > 92 µM | Potency [2] > 92 µM | Potency [3] > 92 µM | Potency [4] > 92 µM | Potency [5] > 92 µM | Potency [6] > 92 µM | outcome [7] | activity change, negative = cytotoxicity [8] 10.3% | Potency [9] | Potency [11] | Potency [19] | Potency [20] | Potency [13] | caspase-3 activation [14] -2.04% | outcome [15] | outcome [16] | outcome [17] | outcome [18]

COC(=O)CC#N
inactive: Potency [1] > 92 µM | Potency [2] > 92 µM | Potency [3] > 92 µM | Potency [4] > 92 µM | Potency [5] > 92 µM | Potency [6] > 92 µM | outcome [7] | activity change, negative = cytotoxicity [8] -15.8% | Potency [9] | Potency [11] | Potency [19] | Potency [12] | Potency [13] | caspase-3 activation [14] 1.32% | outcome [15] | outcome [16] | outcome [18]

Cc1ccc(C(=O)O)cc1
inactive: Potency [1] > 92 µM | Potency [2] > 92 µM | Potency [3] > 92 µM | Potency [4] > 92 µM | Potency [5] > 92 µM | Potency [6] > 92 µM | outcome [7] | activity change, negative = cytotoxicity [8] 3.7% | Potency [9] | Potency [11] | Potency [19] | Potency [12] | Potency [13] | caspase-3 activation [14] 1.89% | outcome [15] | outcome [17] | outcome [18]

CCCCCCO
inactive: Potency [1] > 92 µM | Potency [2] > 92 µM | Potency [3] > 92 µM | Potency [4] > 92 µM | Potency [5] > 92 µM | outcome [7] | activity change, negative = cytotoxicity [8] 4.85% | Potency [9] | Potency [10] | Potency [11] | Potency [19] | Potency [12] | Potency [20] | Potency [13] | caspase-3 activation [14] -0.00564% | outcome [15] | outcome [16] | outcome [17] | outcome [18]

Cc1cc([N+](=O)[O-])ccc1N
inactive: Potency [1] > 92 µM | Potency [2] > 92 µM | Potency [3] > 92 µM | Potency [4] > 92 µM | Potency [5] > 92 µM | Potency [6] > 92 µM | outcome [7] | activity change, negative = cytotoxicity [8] -8.91% | Potency [10] | Potency [11] | Potency [19] | Potency [12] | Potency [13] | caspase-3 activation [14] -1.03% | outcome [15] | outcome [16] | outcome [17] | outcome [18]

C=CC(=O)NC(C)C
inactive: Potency [1] > 92 µM | Potency [2] > 92 µM | Potency [3] > 92 µM | Potency [4] > 92 µM | Potency [5] > 92 µM | Potency [6] > 92 µM | outcome [7] | Potency [9] | Potency [10] | Potency [11] | Potency [19] | Potency [20] | Potency [13] | caspase-3 activation [14] -1.34% | outcome [15] | outcome [16] | outcome [17] | outcome [18]

O=C(O)c1cccc([N+](=O)[O-])c1
inactive: Potency [1] > 92 µM | Potency [2] > 92 µM | Potency [3] > 92 µM | Potency [4] > 92 µM | Potency [5] > 92 µM | outcome [7] | activity change, negative = cytotoxicity [8] -0.379% | Potency [9] | Potency [10] | Potency [11] | Potency [19] | Potency [12] | Potency [20] | Potency [13] | caspase-3 activation [14] 0.351% | outcome [15] | outcome [16] | outcome [17] | outcome [18]
